# According to PubChem BioAssay (Tox21):
# Values joined by “and” are separate entries in the source; they are usually repeats but may differ in a detail not shown here. Identical values can stand only once. Records with an inconclusive call do not appear. A number with no mark means an inactive call. Active and inactive are the calls of the source. Calls follow the shape of the dose curve; as a rule, active = well fitted cell-killing curve with a large enough effect in the repeat runs; inconclusive = weak or mixed curves, or effect the other way; inactive = no such curve, though single readings can be large or run the other way. Starred links: 1 amine or outer side, 2 acyl side, 3 side chain; linkers in the order of their positions; H or OH if unused. Positions of bridges follow the written chain, without caps; N, C: chain ends. Non-standard residues stand in square brackets, D forms with d. Residues, ends and D or L forms follow the SMILES beside them. Chains are numbered I, II in the order given. Actinocin(9to1) = Cc1c2oc3c(C)ccc(C(=O)[*:1])c3nc-2c(C(=O)[*:2])c(N)c1=O; NMeV = CN[C@H](C(=O)O)C(C)C; Sar = CNCC(=O)O
# Assay: qHTS assay to identify small molecule antagonists of the retinoid-related orphan receptor gamma (ROR-gamma) signaling pathway - cell viability counter screen (AID 1159520); also: nearly all actives have a fitted effect of over 50% in size
# Settings: Tet-on RORgamma CHO cells viability, ATP luminescence, 16 h; series mostly up to 92.4 µM; activity, negative = cytotoxicity: at the top concentration
# Text: U.S. Tox21 Program National Center for Advancing Translational Sciences [NCATS] NIH Chemical Genomics Center [NCGC] U.S. Environmental Protection Agency [EPA] National Institutes of Environmental Health Sciences [NIEHS] National Toxicology Program [NTP] U.S. Food and Drug Administration [FDA] Tox21 Assay Overview: Nuclear steroid hormone receptors are involved in many biological processes including inflammatory responses, cell proliferation, and apoptosis. Environmental factors or compounds disrupting these nuclear receptor pathways and gene expression may promote susceptibility to immunotoxicants and autoimmune diseases. One important group of these expression factors are the retinoid-related orphan receptors. To assess compounds that may interfere with the retinoid-related orphan receptor gamma (ROR-gamma) transcription factor, a cell-based luciferase assay was used. The CHO cell-based assay utilizes a TET-inducible ROR expression factor and ROR response element-LUC reporter gene. Reporter gene activity was induced using Doxycycline Hyclate and measured after 16 hr incubation. Tet-on ROR gamma CHO cells were used to screen against the Tox21 10K compound library for cytotoxicity by measuring the viability of the cells based on the quantitation of the ATP.
# Tox21 Assay Protocol Summary: Tet-on ROR gamma CHO cells were dispensed at 1,000 cells in 4 uL of culture medium per well into white wall/solid bottom 1536-well plates using a Multidrop Combi (Thermo Scientific, Waltham, MA) dispenser. Following incubation at 37 C and 5% CO2 for 4 hr, 23 nL of compounds dissolved in DMSO, positive controls or DMSO only were transferred by a Pintool station (Kalypsys, San Diego, CA) and after 2 hr incubation at 37 C, one ul of 1 uM (final concentration) of Doxycycline Hyclate was added to all the wells by using a Flying Reagent Dispenser (FRD) (Aurora Discovery, San Diego, CA). After 16 hr incubation at 37 C and 5% CO2, 5 uL of CellTiter-Glo reagent (Promega Corporation, Madison, WI) was added to each assay plate using FRD. After 30 min incubation at room temperature, luminescence was quantified on a ViewLux plate reader (Perkin Elmer, Waltham, MA).
# % is scaled to controls: 0 for no effect and ±100 for the full control effect; potency is read from the fitted curve at half-maximal effect.
SMILES,Potency,"activity, negative = cytotoxicity"
CCC(=O)/C=C/C1C(C)=CCCC1(C)C (stereo not given),inactive,
CCCCCCCCCCCCCCCCCl,,5.98% [at 19 µM]
NC(N)=Nc1nc(CSCC/C(N)=N/S(N)(=O)=O)cs1,inactive,
c1ccc2n[nH]nc2c1,inactive,
CCN(CC)CCOc1ccc(/C(=C(\Cl)c2ccccc2)c2ccccc2)cc1,31.3 µM (active),
Oc1ccc(Cl)cc1Cc1cc(Cl)ccc1O,24.8 µM (active),
CC(N)=O,,0.269% [at 240 µM]
O=C(O)CCc1ccccc1,,4.42%
Clc1ccc2c(c1)C(N1CCNCC1)=Nc1ccccc1O2,inactive,
"Cc1c2oc3c(C)ccc(C(=O)N[C@@H]4C(=O)N[C@H](C(C)C)C(=O)N5CCC[C@H]5C(=O)N(C)CC(=O)N(C)[C@@H](C(C)C)C(=O)O[C@@H]4C)c3nc-2c(C(=O)N[C@@H]2C(=O)N[C@H](C(C)C)C(=O)N3CCC[C@H]3C(=O)N(C)CC(=O)N(C)[C@@H](C(C)C)C(=O)O[C@@H]2C)c(N)c1=O (I: T[dV]P[Sar][NMeV] / II: T[dV]P[Sar][NMeV]; ester I:1-I:C, II:1-II:C; linker I:N-II:N via Actinocin(9to1))",59.4 nM (active) and 59.6 nM (active),
CC(=O)OCC1=C(C(=O)O)N2C(=O)[C@@H](NC(=O)Cc3cccs3)[C@H]2SC1,,3.54% [at 42.5 µM]
CN(C)c1ccc(C(=C2C=CC(=[N+](C)C)C=C2)c2ccccc2)cc1,5.45 µM (active) and 4.22 µM (active) and 10.6 µM (active),
Cc1ccc(S(=O)(=O)Oc2ccc(N=Nc3ccc(-c4ccc(N=Nc5c(O)ccc6cc(S(=O)(=O)O)cc(S(=O)(=O)O)c56)c(C)c4)cc3C)cc2)cc1,,-21.6% [at 42.5 µM]
Cc1occc(=O)c1OC(=O)C(C)C,,7.37%
CC(C)CCOCc1ccccc1,,7.78%
CC[C@@H](N)CO,,2.16%
C1COC(NC(C2CC2)C2CC2)=N1,,3.53% [at 42.5 µM]
CCC[C@H](N[C@@H](C)C(=O)N1[C@H](C(=O)O)C[C@@H]2CCCC[C@@H]21)C(=O)OCC,inactive,
CC(C)CCCCCCc1ccc(O)cc1,24.8 µM (active),
CC1COC(=O)O1 (stereo not given),inactive,

SMILES,Potency,"activity, negative = cytotoxicity"
CCN(CC)C(=O)Nc1ccc(OCC(O)CNC(C)(C)C)c(C(C)=O)c1 (stereo not given),,2.9% [at 42.5 µM]
C=C(C)C1CC=C(C)C(OC(C)=O)C1 (stereo not given),inactive,
CCc1ccc(C(c2ccc(CC)cc2)C(Cl)Cl)cc1,inactive,
CC(=O)C1=C(C)[C@@H]2C[C@@]3(C1)[C@H](C)CC[C@H]3C2(C)C,inactive,
NNCCc1ccccc1,inactive,
CC(C)(C)NC(=O)[C@@H]1CN(Cc2cccnc2)CCN1C[C@@H](O)C[C@@H](Cc1ccccc1)C(=O)N[C@H]1c2ccccc2C[C@H]1O,inactive,
OCC(CO)N[C@H]1C[C@](O)(CO)[C@@H](O)[C@H](O)[C@H]1O,,4.72% [at 42.5 µM]
Cc1scc2c1N(C(=O)CN1CCN(C)CC1)c1ccccc1NC2=O,,1.94% [at 42.5 µM]
O=c1n(CC2CO2)c(=O)n(CC2CO2)c(=O)n1CC1CO1 (stereo not given),inactive,
CCc1cc(C(C)(C)C)c(O)c(C(C)(C)C)c1,inactive,
CNC1(C)C2CCC(C2)C1(C)C (stereo not given),,1.3% [at 42.5 µM]
NCCCCCC(=O)O,,8.11% [at 42.5 µM]
COC(=O)[C@H]1[C@H]2C[C@@H]3c4[nH]c5cc(OC)ccc5c4CCN3C[C@H]2C[C@@H](OC(=O)c2cc(OC)c(OC)c(OC)c2)[C@@H]1OC,,-10.8% [at 42.5 µM]
Cc1cc(C(C)(C)C)c(O)c(C(C)(C)C)c1,inactive,
CC(=O)O[C@]1(C(C)=O)CC[C@H]2[C@@H]3C[C@H](C)C4=CC(=O)CC[C@]4(C)[C@H]3CC[C@@]21C,inactive,
CC(=O)CC(C)=O,,-1.35%
[Cl][In]([Cl])[Cl],inactive,
Cc1cccc2n[nH]nc12,inactive,
CC(C)(C)NCC(O)COc1ccccc1OCC1CCCO1 (stereo not given),,2.14% [at 42.5 µM]
COc1cc(C(=S)N2CCOCC2)ccc1O,,-0.0876% [at 42.5 µM]
